Binding signal data for 1 sequence are collected here from publication PMC7862700, “An all-to-all approach to the identification of sequence-specific readers for epigenetic DNA modifications on cytosine”.

Test in all cases: DAPPL (digital affinity profiling via proximity ligation, sequencing); 10 mM Tris-HCl pH 7.5, 50 mM NaCl, 1 mM DTT, 4% glycerol, room temperature, 30 min; GST-TFs on glutathione beads, 16-mer random dsDNA library, 0.1% formaldehyde crosslink after washing; high values mean tight binding
What all share (conditions): protein: recombinant; tags: N-terminal GST; dsDNA, one strand shown

For assay [1], the target named is T1, FLI1 (Homo sapiens, UniProt Q01543 1-452).
T1 sequence: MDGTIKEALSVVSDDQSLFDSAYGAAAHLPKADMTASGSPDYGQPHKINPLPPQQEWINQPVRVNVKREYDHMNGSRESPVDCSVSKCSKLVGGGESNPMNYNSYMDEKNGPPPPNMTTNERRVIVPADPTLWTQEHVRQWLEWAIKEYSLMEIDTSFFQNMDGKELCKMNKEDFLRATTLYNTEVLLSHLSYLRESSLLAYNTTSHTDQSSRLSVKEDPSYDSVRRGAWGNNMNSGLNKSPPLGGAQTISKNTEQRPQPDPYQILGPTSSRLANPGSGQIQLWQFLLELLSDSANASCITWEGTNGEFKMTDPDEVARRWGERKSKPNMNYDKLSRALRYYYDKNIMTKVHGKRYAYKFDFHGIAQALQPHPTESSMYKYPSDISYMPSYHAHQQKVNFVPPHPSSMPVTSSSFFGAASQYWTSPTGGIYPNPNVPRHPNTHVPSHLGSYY
In outline:
(§1)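 Pools of DNA-barcoded human transcription factors, expressed in yeast as GST fusions on glutathione beads and combined with a tag-only sample, were incubated with 200 nmole of a 16-mer random double-stranded DNA library. Incubation took 30 min at room temperature in Tris/NaCl/DTT/glycerol buffer and was followed by washing, 0.1% formaldehyde crosslinking, proximity ligation (BsaI/T4 ligase, 1 h, 37 °C), PCR amplification and sequencing on an Illumina NextSeq500. Binding signal is the ratio of a hexamer's read frequency for a factor to its frequency for the tag-only sample.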

Assay [2] has as its target T2, ELK1 (Homo sapiens, UniProt P19419 1-428).
T2 sequence: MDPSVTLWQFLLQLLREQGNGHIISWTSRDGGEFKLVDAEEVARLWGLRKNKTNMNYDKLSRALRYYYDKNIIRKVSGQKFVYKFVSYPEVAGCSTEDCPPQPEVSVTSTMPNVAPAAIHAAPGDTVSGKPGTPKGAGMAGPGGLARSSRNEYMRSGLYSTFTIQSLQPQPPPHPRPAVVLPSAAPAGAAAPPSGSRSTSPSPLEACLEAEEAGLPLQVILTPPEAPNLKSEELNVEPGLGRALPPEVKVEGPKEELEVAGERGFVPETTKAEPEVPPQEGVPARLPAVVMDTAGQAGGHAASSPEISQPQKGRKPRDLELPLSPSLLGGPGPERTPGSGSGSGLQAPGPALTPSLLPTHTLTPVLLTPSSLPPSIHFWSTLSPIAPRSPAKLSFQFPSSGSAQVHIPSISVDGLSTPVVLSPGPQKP
In outline:
as §1

The target of assay [3] is T3, GABPA (Homo sapiens, UniProt Q06546 1-454).
T3 sequence: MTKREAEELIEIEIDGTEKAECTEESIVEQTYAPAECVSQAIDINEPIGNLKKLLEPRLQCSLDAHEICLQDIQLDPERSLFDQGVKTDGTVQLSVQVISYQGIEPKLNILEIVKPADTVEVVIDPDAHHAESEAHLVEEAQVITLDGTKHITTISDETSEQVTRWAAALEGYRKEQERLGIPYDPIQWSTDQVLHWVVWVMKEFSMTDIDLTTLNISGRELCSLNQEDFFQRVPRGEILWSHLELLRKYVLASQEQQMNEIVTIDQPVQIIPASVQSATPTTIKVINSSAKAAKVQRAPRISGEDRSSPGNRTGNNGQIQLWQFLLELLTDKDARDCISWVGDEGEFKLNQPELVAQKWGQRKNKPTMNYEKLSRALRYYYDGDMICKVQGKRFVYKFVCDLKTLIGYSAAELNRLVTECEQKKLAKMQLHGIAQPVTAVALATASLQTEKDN
Summed up:
as §1

Assay [4] addresses T4, ERG (Homo sapiens, UniProt P11308 1-479).
T4 sequence: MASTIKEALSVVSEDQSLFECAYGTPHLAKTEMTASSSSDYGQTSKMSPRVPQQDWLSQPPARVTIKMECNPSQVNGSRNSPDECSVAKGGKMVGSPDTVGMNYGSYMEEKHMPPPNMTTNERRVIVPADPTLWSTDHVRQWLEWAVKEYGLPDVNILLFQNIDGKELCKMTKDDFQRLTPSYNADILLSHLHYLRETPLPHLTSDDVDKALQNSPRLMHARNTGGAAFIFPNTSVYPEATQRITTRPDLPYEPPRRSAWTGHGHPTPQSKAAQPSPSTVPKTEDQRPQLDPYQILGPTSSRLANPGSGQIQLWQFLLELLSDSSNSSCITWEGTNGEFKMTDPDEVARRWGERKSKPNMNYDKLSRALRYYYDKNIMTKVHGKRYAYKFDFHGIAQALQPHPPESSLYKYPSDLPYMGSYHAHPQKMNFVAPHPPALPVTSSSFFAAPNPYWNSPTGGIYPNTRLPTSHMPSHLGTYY
Summed up: as §1

In assay [5] the target is ELF1 (Homo sapiens, UniProt P32519 1-619). In outline: as §1
The target of assay [6] is T5, EHF (Homo sapiens, UniProt Q9NZC4 1-300).
T5 sequence: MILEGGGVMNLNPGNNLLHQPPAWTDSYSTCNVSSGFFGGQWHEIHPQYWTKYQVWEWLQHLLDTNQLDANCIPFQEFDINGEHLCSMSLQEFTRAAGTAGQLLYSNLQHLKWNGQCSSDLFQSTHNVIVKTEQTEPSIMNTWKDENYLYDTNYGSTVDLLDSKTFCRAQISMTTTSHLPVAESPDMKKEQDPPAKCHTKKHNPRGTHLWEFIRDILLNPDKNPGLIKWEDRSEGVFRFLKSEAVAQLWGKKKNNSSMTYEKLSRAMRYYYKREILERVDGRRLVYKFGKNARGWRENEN
In outline:
as §1

The target in assay [7] is SPI1 (Homo sapiens, UniProt P17947 1-270). In outline:
as §1

The target of assay [8] is SPIB (Homo sapiens, UniProt Q01892 1-262). In outline:
as §1

Assay [9] concerns the target T6, FEV (Homo sapiens, UniProt Q99581 1-238).
T6 sequence: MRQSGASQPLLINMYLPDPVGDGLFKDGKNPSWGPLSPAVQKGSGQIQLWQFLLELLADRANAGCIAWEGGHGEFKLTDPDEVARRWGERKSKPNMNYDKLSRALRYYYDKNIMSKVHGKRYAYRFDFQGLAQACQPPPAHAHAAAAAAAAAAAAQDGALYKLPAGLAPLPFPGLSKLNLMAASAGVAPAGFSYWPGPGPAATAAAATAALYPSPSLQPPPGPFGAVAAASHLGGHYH
Summed up: as §1

For assay [10], the target named is ETV5 (Homo sapiens, UniProt P41161 1-510). In outline:
as §1

Assay [11] addresses T7, SPIC (Homo sapiens, UniProt Q8N5J4 1-248).
T7 sequence: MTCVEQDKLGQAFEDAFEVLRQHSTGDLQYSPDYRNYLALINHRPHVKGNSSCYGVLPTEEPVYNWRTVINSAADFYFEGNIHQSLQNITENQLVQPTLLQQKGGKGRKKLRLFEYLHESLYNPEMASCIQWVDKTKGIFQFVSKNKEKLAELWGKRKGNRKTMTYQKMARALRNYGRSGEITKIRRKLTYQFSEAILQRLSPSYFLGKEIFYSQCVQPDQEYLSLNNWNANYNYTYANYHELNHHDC
In outline:
as §1

Assay [12] concerns the target ELF4 (Homo sapiens, UniProt Q99607 1-663). Summed up: as §1
Assay [13] deals with ETV1 (Homo sapiens, UniProt P50549 1-477). In outline: as §1
Assay [14] addresses T8, ETV3L (Homo sapiens, UniProt Q6ZN32 1-361).
T8 sequence: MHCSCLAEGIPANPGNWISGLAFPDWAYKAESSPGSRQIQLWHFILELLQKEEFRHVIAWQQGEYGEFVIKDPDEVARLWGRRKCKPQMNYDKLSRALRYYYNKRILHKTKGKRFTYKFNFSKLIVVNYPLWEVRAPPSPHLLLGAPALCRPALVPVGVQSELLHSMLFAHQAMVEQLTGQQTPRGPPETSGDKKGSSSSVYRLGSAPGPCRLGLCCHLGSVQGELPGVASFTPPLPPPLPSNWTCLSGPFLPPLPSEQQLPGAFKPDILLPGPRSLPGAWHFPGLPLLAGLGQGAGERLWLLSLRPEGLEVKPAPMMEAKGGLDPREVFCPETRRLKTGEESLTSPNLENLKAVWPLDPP
Summed up: as §1

Assay [15] concerns the target T9, ETS2 (Homo sapiens, UniProt P15036 1-469).
T9 sequence: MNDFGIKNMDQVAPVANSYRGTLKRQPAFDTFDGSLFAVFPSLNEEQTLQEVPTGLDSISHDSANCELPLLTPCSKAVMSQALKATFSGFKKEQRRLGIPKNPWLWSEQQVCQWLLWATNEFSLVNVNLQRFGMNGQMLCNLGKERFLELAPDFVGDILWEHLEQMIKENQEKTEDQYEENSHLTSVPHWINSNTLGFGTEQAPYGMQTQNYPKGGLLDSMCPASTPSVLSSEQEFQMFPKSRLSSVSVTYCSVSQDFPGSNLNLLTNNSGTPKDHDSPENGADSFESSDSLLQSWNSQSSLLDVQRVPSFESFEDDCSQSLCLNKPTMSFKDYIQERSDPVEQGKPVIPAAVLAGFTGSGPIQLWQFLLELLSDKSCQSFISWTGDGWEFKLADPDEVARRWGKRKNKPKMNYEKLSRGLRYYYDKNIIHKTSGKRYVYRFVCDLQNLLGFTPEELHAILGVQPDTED
In outline:
as §1

In assay [16] the target is T10, SPDEF (Homo sapiens, UniProt O95238 1-335).
T10 sequence: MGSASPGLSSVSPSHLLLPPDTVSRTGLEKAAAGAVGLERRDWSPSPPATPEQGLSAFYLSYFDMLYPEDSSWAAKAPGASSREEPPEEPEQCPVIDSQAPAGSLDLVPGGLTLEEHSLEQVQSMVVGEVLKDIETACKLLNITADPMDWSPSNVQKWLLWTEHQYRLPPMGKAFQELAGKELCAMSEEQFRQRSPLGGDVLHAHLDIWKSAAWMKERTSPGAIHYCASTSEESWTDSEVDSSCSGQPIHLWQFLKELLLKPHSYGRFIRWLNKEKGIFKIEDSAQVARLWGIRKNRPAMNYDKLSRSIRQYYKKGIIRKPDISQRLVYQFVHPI
In outline:
as §1

Assay [17] concerns the target T11, ELF5 (Homo sapiens, UniProt Q9UKW6-2 1-255).
T11 sequence: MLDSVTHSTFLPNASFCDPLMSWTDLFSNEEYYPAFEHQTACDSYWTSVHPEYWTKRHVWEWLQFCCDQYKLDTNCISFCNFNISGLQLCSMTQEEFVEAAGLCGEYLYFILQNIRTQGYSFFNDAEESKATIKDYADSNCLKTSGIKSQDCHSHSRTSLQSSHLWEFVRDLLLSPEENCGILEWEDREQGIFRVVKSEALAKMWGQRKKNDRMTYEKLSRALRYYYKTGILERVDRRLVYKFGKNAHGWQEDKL
In outline:
as §1

Assay [18] addresses T12, ETV3 (Homo sapiens, UniProt P41162-2 1-143).
T12 sequence: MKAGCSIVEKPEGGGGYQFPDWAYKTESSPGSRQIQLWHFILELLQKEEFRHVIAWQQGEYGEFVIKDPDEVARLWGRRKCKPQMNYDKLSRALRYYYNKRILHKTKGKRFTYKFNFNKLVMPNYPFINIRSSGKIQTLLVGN
Summed up: as §1

ETV1, sequence (P50549 whole entry): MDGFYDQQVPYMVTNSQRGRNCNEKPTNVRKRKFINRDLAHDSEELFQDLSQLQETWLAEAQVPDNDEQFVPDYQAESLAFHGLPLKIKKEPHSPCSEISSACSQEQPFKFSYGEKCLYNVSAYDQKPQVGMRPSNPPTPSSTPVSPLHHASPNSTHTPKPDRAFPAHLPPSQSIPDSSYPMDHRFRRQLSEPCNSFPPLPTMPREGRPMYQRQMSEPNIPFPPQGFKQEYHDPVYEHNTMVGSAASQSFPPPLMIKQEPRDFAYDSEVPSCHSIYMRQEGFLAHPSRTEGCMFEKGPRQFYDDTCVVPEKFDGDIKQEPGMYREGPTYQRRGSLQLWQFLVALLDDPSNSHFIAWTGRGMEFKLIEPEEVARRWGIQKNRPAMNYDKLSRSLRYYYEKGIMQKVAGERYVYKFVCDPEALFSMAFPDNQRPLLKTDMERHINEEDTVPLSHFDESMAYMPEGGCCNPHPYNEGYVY
ETV5, sequence (P41161 whole entry): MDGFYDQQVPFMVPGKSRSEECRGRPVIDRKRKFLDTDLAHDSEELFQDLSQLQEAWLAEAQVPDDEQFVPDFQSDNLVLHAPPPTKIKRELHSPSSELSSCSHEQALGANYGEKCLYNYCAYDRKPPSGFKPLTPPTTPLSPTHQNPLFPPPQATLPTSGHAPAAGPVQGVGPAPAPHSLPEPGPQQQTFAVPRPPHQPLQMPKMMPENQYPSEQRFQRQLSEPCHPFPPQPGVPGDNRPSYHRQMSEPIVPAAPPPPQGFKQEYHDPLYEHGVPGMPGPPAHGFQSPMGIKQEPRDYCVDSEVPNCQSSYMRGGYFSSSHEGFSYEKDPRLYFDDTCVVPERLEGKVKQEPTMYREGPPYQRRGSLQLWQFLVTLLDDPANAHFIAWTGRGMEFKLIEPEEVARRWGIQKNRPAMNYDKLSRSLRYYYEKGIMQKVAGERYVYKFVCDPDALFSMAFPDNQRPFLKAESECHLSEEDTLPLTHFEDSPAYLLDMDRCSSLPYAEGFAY
ELF1, sequence (P32519 whole entry): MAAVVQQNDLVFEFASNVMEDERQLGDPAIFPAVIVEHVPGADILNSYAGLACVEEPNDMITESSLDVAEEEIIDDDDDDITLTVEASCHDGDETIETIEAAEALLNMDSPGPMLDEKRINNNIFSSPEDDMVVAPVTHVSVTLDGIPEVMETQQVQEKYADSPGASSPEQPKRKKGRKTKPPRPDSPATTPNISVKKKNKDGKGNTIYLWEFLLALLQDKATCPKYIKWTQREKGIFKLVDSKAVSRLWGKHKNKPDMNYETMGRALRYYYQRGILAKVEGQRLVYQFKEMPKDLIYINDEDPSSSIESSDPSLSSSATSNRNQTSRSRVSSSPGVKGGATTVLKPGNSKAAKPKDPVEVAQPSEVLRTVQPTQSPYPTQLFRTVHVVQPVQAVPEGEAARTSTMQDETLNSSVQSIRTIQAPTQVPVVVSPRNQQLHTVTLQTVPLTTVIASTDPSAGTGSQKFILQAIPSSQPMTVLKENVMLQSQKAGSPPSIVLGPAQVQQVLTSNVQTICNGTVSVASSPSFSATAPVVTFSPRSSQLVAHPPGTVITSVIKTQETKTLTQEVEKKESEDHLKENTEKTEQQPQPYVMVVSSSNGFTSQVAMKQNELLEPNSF
ELF4, sequence (Q99607 whole entry): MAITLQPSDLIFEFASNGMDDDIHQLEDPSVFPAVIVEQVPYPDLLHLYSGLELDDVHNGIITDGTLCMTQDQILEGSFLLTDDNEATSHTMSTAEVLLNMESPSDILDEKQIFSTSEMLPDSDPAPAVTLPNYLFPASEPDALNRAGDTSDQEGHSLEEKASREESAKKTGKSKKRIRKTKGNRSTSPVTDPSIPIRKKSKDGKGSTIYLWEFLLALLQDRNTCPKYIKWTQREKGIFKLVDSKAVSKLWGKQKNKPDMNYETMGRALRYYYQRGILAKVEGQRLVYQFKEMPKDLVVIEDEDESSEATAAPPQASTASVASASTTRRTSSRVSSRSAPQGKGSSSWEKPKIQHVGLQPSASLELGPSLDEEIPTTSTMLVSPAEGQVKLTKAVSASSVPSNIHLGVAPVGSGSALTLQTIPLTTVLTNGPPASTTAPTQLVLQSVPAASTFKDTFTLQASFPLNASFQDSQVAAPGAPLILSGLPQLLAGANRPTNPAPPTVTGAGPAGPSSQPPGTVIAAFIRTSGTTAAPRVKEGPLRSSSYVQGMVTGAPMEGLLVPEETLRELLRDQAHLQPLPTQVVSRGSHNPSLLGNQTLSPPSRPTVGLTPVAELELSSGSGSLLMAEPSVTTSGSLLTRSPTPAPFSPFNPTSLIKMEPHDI
SPIB, sequence (Q01892 whole entry): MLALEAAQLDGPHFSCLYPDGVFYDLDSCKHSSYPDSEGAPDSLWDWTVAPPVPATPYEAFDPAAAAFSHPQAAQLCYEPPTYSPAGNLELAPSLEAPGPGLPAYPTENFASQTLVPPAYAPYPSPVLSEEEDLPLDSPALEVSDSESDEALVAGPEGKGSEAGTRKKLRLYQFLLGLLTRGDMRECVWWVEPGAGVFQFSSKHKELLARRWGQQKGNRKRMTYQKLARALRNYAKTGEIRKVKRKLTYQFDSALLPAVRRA

Regarding GGGTTC, the binding signal in assay [1] is 1.06 fold enrichment (6-mer frequency, TF over GST control); in assay [2], 1.02 fold enrichment (6-mer frequency, TF over GST control); in assay [3], 1.01 fold enrichment (6-mer frequency, TF over GST control); in assay [4] it was 1.04 fold enrichment (6-mer frequency, TF over GST control); in assay [5], 1.11 fold enrichment (6-mer frequency, TF over GST control); in assay [6], 1.02 fold enrichment (6-mer frequency, TF over GST control). The binding signal in [7] was 1.11 fold enrichment (6-mer frequency, TF over GST control); in assay [8], 1.09 fold enrichment (6-mer frequency, TF over GST control); in [9], 1.03 fold enrichment (6-mer frequency, TF over GST control); in assay [10], 1.08 fold enrichment (6-mer frequency, TF over GST control); in assay [11], 1.02 fold enrichment (6-mer frequency, TF over GST control); in assay [12] it was 1.12 fold enrichment (6-mer frequency, TF over GST control). Moreover, the binding signal in assay [13] is 1.08 fold enrichment (6-mer frequency, TF over GST control); in assay [14] it was 1.09 fold enrichment (6-mer frequency, TF over GST control); in [15], 1.07 fold enrichment (6-mer frequency, TF over GST control); in assay [16], 1.14 fold enrichment (6-mer frequency, TF over GST control); in assay [17], 1.1 fold enrichment (6-mer frequency, TF over GST control); in assay [18], 1.1 fold enrichment (6-mer frequency, TF over GST control).
